In PubChem BioAssay (NCI):
This is part of a sample that, as a whole, favours compounds with a hit. Of some 83,000 tested, about 20% had one in any assay.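 The endpoint reported here, percent growth, reads 100 for growth as untreated, 0 for no net growth and -100 for all cells dead.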 Unmarked numbers belong to inactive results. The source made the active and inactive calls. The calls were made as follows: active = growth percent below 10; inactive = the rest.

How the values were obtained:
Test in all cases: NCI-60 one-dose screen, 48 h (100 = growth as untreated, 0 = no growth, -100 = all killed)
Conditions in all cases: 10 µM unless noted
NCI-H23 lung = test system: NCI-H23 lung
NCI-H226 lung = test system: NCI-H226 lung
NCI-H322M lung = test system: NCI-H322M lung
HOP-62 NSCLC = test system: HOP-62 NSCLC
NCI-H460 lung = test system: NCI-H460 lung
HOP-92 NSCLC = test system: HOP-92 NSCLC
NCI-H522 lung = test system: NCI-H522 lung
A549/ATCC NSCLC = test system: A549/ATCC NSCLC
786-0 renal = test system: 786-0 renal
COLO 205 colon = test system: COLO 205 colon

Row | SMILES | growth (NCI-H23 lung) | growth (NCI-H226 lung) | growth (NCI-H322M lung) | growth (HOP-62 NSCLC) | growth (NCI-H460 lung) | growth (HOP-92 NSCLC) | growth (NCI-H522 lung) | growth (A549/ATCC NSCLC) | growth (786-0 renal) | growth (COLO 205 colon)
1 | C=CCOC(=O)C1=C(C)N(CC)C(=O)N(CC)C1c1c(Cl)n(C)c2ccccc12 (stereo not given) | 78.7% | 95.1% | 74.4% | 84.1% | 88.1% | 21.6% | 84.8% | 63.7% | 91.9% | 96.9%
2 | CSc1nc(CC(C)C)c(C#N)c(=O)n1C | 66.8% | 60.3% | 84.7% | 79.3% | 83.3% | 8.54% (active) | 39.2% | 80.7% | 57.9% | 43.3%
3 | COc1cc(NC(=O)c2cncnc2Nc2ccc3c(ccn3Cc3cccc(F)c3)c2)cc(OC)c1 | 79.1% | 80.3% | 84.1% | 52.7% | 45.9% | 83.4% | 44.3% | 40.4% | 81.1% | 61.3%
4 | CCCCCCC/C=N/NC(=O)c1ccc(-n2cc(-c3ccccc3)nn2)cc1 | 87.6% | 85.2% | 86.3% | 95.8% | 98.4% | 87.1% | 79.9% | 96% | 92.2% | 110%
5 | C=C(C)[C@@H]1CC[C@]2(COCCCNCCCN)CC[C@]3(C)[C@H](CC[C@@H]4[C@@]5(C)CC[C@H](OCCCN)C(C)(C)[C@@H]5CC[C@]43C)[C@@H]12 | -73.2% (active) | 45.2% | 41.7% | -59.1% (active) | -83% (active) | 75.3% | -69.6% (active) | -66.6% (active) | -83.6% (active) | -31.1% (active)
6 | COC(=O)[C@@H](Cc1c[nH]c2ccccc12)NC(=O)[C@H](Cc1ccccc1)NCc1ccncc1 | 97.4% | 94.1% | 92.8% | 93.7% | 104% | 91.5% | 73.5% | 83.9% | 104% | 107%
7 | Oc1cccc(-c2nc(-c3n[nH]c(=S)n3-c3ccccc3)cc3c2[nH]c2ccccc23)c1 | 43.3% | 52.6% | 13.7% | 28.4% | 8.82% (active) | 63.3% | -28.3% (active) | 48.3% | 18.4% | 68%
8 | COc1ccc(C2=NN(C=O)C(c3ccc(Oc4nc5c(c(=O)n(C)c(=O)n5C)n4C)c(OC)c3)C2)cc1 (stereo not given) | 80.7% | 82.4% | 76.6% | 87% | 99% | 95.2% | 92.9% | 56.6% | 103% | 91.5%
9 | O=C1CCC(C(=O)N/N=C/c2ccc([N+](=O)[O-])cc2)N1 (stereo not given) | 98.6% | 106% | 102% | 110% | 101% | 89.1% | 96.1% | 102% | 95.5% | 108%
10 | COc1ccc(/C=C\c2cc(OC)c(OC)c(OC)c2)cc1OCC(=O)Nc1nc2ccccc2s1 | 23.5% | 41.7% | 61.6% | 62.5% | 1.29% (active) | 50.6% | -21.8% (active) | 29.9% | 51.4% | 6.65% (active)
11 | Cc1c(C(=O)C(SC(=S)N2CCOCC2)SC(=S)N2CCOCC2)nnn1-c1ccc([N+](=O)[O-])cc1 | 108% | 89.4% | 98.7% | 94.5% | 98.8% | 92.9% | 80.3% | 96.5% | 98.6% | 86.5%
12 | CO[C@H]1CC(c2ccc[nH]2)=N[C@]12O[C@@H](C)C[C@@H]1CCCCCCCc3ccc([nH]3)[C@H]12 | 28.1% | 29.3% | 37.8% | 14.8% | 17% | 10.3% | 20.8% | 11.2% | 11.7% | 7.52% (active)
13 | CC(C)(C)n1cc(-c2ccnc(NCCNS(=O)(=O)c3ccc(Br)cc3)c2)c(-c2cccc(O)c2)n1 | 35.2% | 45.4% | 62.7% | 61.1% | 1.07% (active) | 18.5% | 16.7% | 28.9% | 21.2% | -74.9% (active)
14 | O=c1ccc2c(ccc3ncccc32)o1 | 106% | 104% | 101% | 109% | 113% | 112% | 96% | 98.2% | 110% | 107%
15 | O=C(Nc1cccc2c1C(=O)c1cccc(NC(=O)c3ccc(C(=O)Nc4cccc5c4C(=O)c4cccc(NC(=O)c6ccccc6)c4C5=O)cc3)c1C2=O)c1ccccc1 | 98% | 74.1% | 98.8% | 103% | 111% | 58.4% | 84.7% | 99.6% | 109% | 111%
16 | C=CCNc1nc(O)c(/C=C2\C=Nc3ncccc32)s1 | 6.83% (active) | 10.7% | 10.2% | -10.8% (active) | 2.18% (active) | -1.86% (active) | -5.27% (active) | 13.2% | 4.4% (active) | -20.1% (active)
17 | O=C(Oc1ccccc1)c1cc(O)c(O)c(O)c1 | 72.3% | 89.8% | 54.8% | 54.9% | 28% | 79.6% | 53.3% | 68.9% | 55% | 99.2%
18 | CN1CCN(c2ccc(Nc3ncc4[nH]c(=O)n(Cc5ccccc5N)c4n3)cc2)CC1 | 97.5% | 80.3% | 100% | 77.8% | 102% | 85.5% | 77.1% | 97.5% | 84.1% | 107%
19 | Cc1ccc(-c2nnc(SCc3nc(N)nc(Nc4ccccc4F)n3)n2-c2ccccc2)cc1 | 101% | 80.4% | 93.5% | 94.6% | 95.8% | 67.3% | 81.5% | 88.7% | 95.7% | 101%
20 | CN(C)c1ccc(/C=C/C2=[N+](C)c3ccccc3C2(C)C)cc1 | 5.41% (active) | 29.4% | 28.7% | 28.7% | 20% | -19.9% (active) | 18.5% | 15.3% | 25% | -76.2% (active)
21 | [2H]C([2H])([2H])Oc1ccc(/C=C/C(=O)/C=C(/C=C/c2ccc(OC([2H])([2H])[2H])c(OC([2H])([2H])[2H])c2OC([2H])([2H])[2H])OB(F)F)c(OC([2H])([2H])[2H])c1OC([2H])([2H])[2H] | 59.5% | 88.5% | 97.7% | 85.7% | 91.7% | 74.1% | 45.9% | 84.2% | 70.9% | 43.6%
22 | C/C=C(/C)C(=O)O[C@@H]1CC(C)(C)CC2C34OC(=O)[C@@]21CC[C@@]3(C)[C@]1(C)CCC2C(C)(C)C(=O)CC[C@]2(C)C1C[C@@H]4O (stereo not given in full) | 73.5% | 58.6% | 70.2% | 74.3% | 42.4% | 2.1% (active) | 72.1% | 63.1% | 74.7% | 56.1%
23 | COc1ccc(/C=N\NC(=O)c2ccc3nc(-c4ccc(Cl)cc4)[nH]c3c2)cc1 | 41.6% | 73.8% | 55.9% | 30.3% | 5.91% (active) | 36% | 82.6% | 12% | 3.15% (active) | 22.9%
24 | O=C1C(Nc2ccc(Br)cc2)=C(I)C(=O)c2ncccc21 | 10.6% | 87.3% | 84.4% | 42.1% | 23.3% | -82.6% (active) | -46.2% (active) | 46.8% | 44.4% | 23.5%
25 | C=C(C)[C@@H]1CC[C@]2(COC(=O)c3cccnc3)CC[C@]3(C)[C@H](CC[C@@H]4[C@@]5(C)CCCN(C(=O)c6cccnc6)C(C)(C)[C@@H]5CC[C@]43C)[C@@H]12 | 42.6% | 42.1% | 65.6% | 61% | 17.7% | 32.9% | 34.3% | 29.3% | 45.1% | 27.9%
